# Shown are actives, neighbours in structure and some others; about 32% of the full set was active somewhere.
# CYP2C9 activ: activators of human CYP2C9; P11712; recombinant CYP2C9, luciferin-H conversion, luminescence; stronger effect = higher value; factor 1 = untreated enzyme, 0 = blocked; activation factor at 5 µM; 96,000 compounds, 1.4% hits; AID 1024;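 active means activation factor of 2 or more for CYP2C9 at a 5 µM dose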;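 further: 0 = sulfaphenazole-blocked wells and 1 = vehicle-only wells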
# CYP2C19 act: cytochrome P450 2C19 (human) activation; 96,000 tested, under 10 active; P33261; activation factor at 5 µM; recombinant CYP2C19, luciferin-H EGE luminescence; stronger effect = higher value; 0 = fully inhibited enzyme, 1 = untreated enzyme; AID 1025;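 active means activation factor of at least 2 at 5 µM in the primary screen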;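 further: 0 = wells with 2.5 mM tranylcypromine and 1 = vehicle-only wells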
# Target sequence (P33261 whole entry, looked up): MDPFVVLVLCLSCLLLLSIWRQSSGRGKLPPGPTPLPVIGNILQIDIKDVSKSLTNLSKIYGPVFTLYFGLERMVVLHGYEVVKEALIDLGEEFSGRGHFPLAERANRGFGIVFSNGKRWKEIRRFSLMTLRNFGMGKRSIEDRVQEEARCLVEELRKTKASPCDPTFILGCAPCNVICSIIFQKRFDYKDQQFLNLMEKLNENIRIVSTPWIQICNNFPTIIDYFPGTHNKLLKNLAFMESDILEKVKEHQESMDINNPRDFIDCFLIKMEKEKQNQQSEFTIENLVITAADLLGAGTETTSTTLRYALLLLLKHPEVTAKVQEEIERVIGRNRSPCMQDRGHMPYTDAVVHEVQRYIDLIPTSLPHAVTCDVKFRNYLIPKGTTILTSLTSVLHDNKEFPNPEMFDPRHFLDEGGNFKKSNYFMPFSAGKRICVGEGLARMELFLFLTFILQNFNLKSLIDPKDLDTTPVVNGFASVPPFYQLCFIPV
# CYP2C19 inhib: inhibitors of human CYP2C19 | P33261 | CYP2C19 Supersomes, luciferin-H EGE luminescence, 30 min | inhibition, % at 5 µM | 96,000 compounds, 21% hits;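 active means CYP2C19 inhibition above a set limit at 5 µM in the primary screen, cut at about 50% in these data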;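 further: plate controls were negative control wells for no effect and 2.5 mM tranylcypromine positive control for full effect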
# PostGolgi ctrl: inhibits growth of the yeast control strain; 98,000 compounds, 5% hits; AID 738; inhibition, % at 10 µM; efflux-deficient yeast background strain, growth absorbance A615, 16 h
# CYP2C9 inhib: human CYP2C9 inhibition; CYP2C9 Supersomes, luciferin-H conversion, luminescence; AID 777; 96,000 compounds, 20% hits; inhibition, % at 5 µM;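 active means blocking of liver enzyme CYP2C9 beyond about 50% at 5 µM, limit read from the data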
# PostGolgi yeast: growth inhibition of a yeast mutant, post-Golgi transport screen; 98,000 compounds, 0.9% hits; inhibition, % at 10 µM; AID 739; post-Golgi transport phenotypic cell assay;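 further: yeast cells grown in 1536-well plates; yeast grown about 18 h at 30C before absorbance read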
# * marks the source's active call; other numbers are inactive results; / = not tested or not shown. Unless noted, no stated cut-off is given here; in the data, active means inhibition above about 30%; inactive means the rest.
SMILES,CYP2C9 activ,CYP2C19 act,CYP2C19 inhib,PostGolgi ctrl,CYP2C9 inhib,PostGolgi yeast
CCOC(=O)Cc1csc(SCc2nc3sc4c(c3c(=O)[nH]2)CCC4)n1,0.6,0.8,17.7,20.3,36.2,-6.7
COc1ccc(NC(=O)c2cccnc2N2CCCCC2)cc1,/,/,/,8.9,/,7.2
CC(=O)NC(c1ccccc1)c1cccnc1 (configuration not stated),1.1,0.9,13.4,9.9,-7.8,5.8
Cc1ccc2c(c1)N(C(=O)c1ccco1)C(C)(C)c1ssc(=S)c1-2,0.5,0.7,33.0,15.2,53.8*,0.6
CC(C)(C)n1nnnc1C(c1cccs1)N(Cc1cccnc1)Cc1ccco1 (configuration not stated),0.2,0.1,85.5*,15.8,82.6*,2.0
O=C(CSc1nnnn1-c1ccc2c(c1)OCCO2)Nc1nc2c(s1)CCCC2,1.4,1,-0.5,13.4,-43.3,17.8
O=C(c1ccccc1)N1CCC(O)(c2cccnc2)CC1,0.7,0.9,9.8,1.8,29.5,12.2
O=C(COc1ccc(/C=N/NC(=O)c2ccccc2)cc1)Nc1ccc([N+](=O)[O-])cc1,1,1.1,-12.1,34.3*,-2.7,-6.3
COc1ccccc1C1=Nn2c(nnc2C2CCCCC2)SC1,0.7,0.6,38.6,15.8,33.2,-5.0
O=S(=O)(NC1CCCC1)c1ccc(S(=O)(=O)N2CCN(c3ccccc3)CC2)cc1,0.8,1.1,-5.0,-14.5,16.0,-2.7
COc1cc(OC)nc(NC2OC(=O)c3ccccc32)n1 (configuration not stated),1.1,1.1,-14.4,1.8,-12.0,-5.3
O=C(c1ccco1)N1CCN(C2CCCC2)CC1,1.1,0.7,28.0,3.5,-6.2,9.8
CC(C)NC(=O)C(Sc1ccccc1)c1ccccc1 (configuration not stated),0.4,0,96.3*,3.9,62.1*,0.2
O=C(Nc1ccc(OC(F)(F)F)cc1)C1CCCN(S(=O)(=O)c2cccnc2)C1 (configuration not stated),0.8,0,99.2*,0.3,20.3,-4.3
CN(C)C(/C=C/Nc1ccc(F)cc1)=C(C#N)C#N,0.7,0.4,58.8*,11.6,32.0,-0.5
O=C(OCCNC(=O)c1ccc2ccccc2n1)c1ccc(F)cc1,0.7,0.8,16.4,25.9,31.0,1.9
CCOc1ccc(C2CC(=O)NC(SC)=C2C#N)cc1 (configuration not stated),0.4,0.6,36.0,0.6,56.2*,-8.6
CC(C)c1ccc(S(=O)(=O)N2CCN(C(=O)c3cccc(F)c3)CC2)cc1,0.3,0.3,67.0*,1.4,66.6*,5.5
O=C1C(Cl)=C(NCC2CCCO2)C(=O)N1CCc1ccccc1 (configuration not stated),0.3,0.2,82.3*,14.7,66.2*,10.1
Oc1ccc(-c2nc3cnccn3c2Nc2ccc3c(c2)OCCO3)cc1,0,0,98.5*,-1.9,96.5*,-4.7
O=C(Nc1cccc2ccccc12)C12CC3CC(C1)CC(n1cnc([N+](=O)[O-])n1)(C3)C2,0.9,0.9,5.7,8.1,8.1,5.0
O=S(=O)(CCc1ccccc1)N1CCOCC1,1,0.3,69.7*,1.8,-2.9,-3.0
Cc1noc(NS(=O)(=O)c2ccc(N/C=C\C(=O)c3ccncc3)cc2)c1C,0.8,1,2.3,7.8,15.8,-0.7
CCOc1ccc2[nH]c(=O)c(CN(CCc3ccccc3)C(=O)c3cnccn3)cc2c1,0.6,0.5,51.4*,-2.3,40.5,12.7
Cc1nc2ncnn2c(C)c1CCC(=O)NCCC1=CCCCC1,0.9,0.9,6.5,-0.4,6.9,2.2
SMILES,CYP2C9 activ,CYP2C19 act,CYP2C19 inhib,PostGolgi ctrl,CYP2C9 inhib,PostGolgi yeast
CCOC(=O)C1CCN(C(=O)c2cc(OCC)c(OCC)c(OCC)c2)CC1,0.7,0.8,22.1,1.1,31.7,7.9
COc1ccccc1N1CCN(CC(=O)c2c(C)[nH]c3ccccc23)CC1,1.8,0.1,86.8*,-1.6,-84.7,-6.7
Cc1ccc(C(=O)N(c2ccccc2)C2CC(C)N(C(=O)c3ccco3)c3ccccc32)cc1 (configuration not stated),0.1,0.5,52.0*,5.7,94.1*,7.8
COc1ccc(O)c(CN2CCN(C/C=C/c3ccccc3)CC2)c1,1,1,-4.9,34.0*,0.7,41.5*
O=C(Nc1cccnc1)c1cc2nc(C3CC3)cc(C(F)(F)F)n2n1,0.3,0.4,63.7*,1.8,73.5*,1.6
COCCn1c(=O)c2cc3c(=O)n(CCOC)c(=O)c3cc2c1=O,0.7,0.7,26.6,2.9,35.0,-3.2
Cc1onc(-c2ccccc2)c1C(=O)N1CCN(S(=O)(=O)c2ccc3c(c2)OCCO3)CC1,0.6,0.3,73.6*,24.2,40.9,-11.1
CCOC(=O)N1CCC(NC(=O)c2cc(S(=O)(=O)N(CC)CC)ccc2F)CC1,0.6,0.8,15.0,4.3,42.9,17.7
C#CCn1c(=NC(=O)c2ccc(Br)s2)sc2cccc(OC)c21,1.7,1,1.0,7.4,-72.3,7.3
CCOC(=O)N1CCN(C(=O)CCCn2c(=S)[nH]c3ccccc3c2=O)CC1,0.8,0.5,52.0*,11.4,22.1,1.3
CCOP(=O)(c1c(F)c(F)c(F)c(F)c1F)C(O)c1ccccc1 (configuration not stated),0.8,0.6,35.8,-5.7,16.9,15.6
CCn1c(-c2ccccc2Cl)nn(CC(=O)Nc2ccccc2OC)c1=S,1.3,0.1,90.6*,-0.9,-31.4,-0.2
O=C(Nc1ccc2c(c1)oc1ccccc12)c1ccc(Br)o1,1.2,0.8,18.3,-4.1,-16.2,-0.5
COc1ccccc1N=c1scc(-c2ccc3c(c2)NC(=O)CO3)n1CC1CCCO1 (configuration not stated),0.8,0.7,27.0,1.4,20.9,7.7
COCc1nnc(NC(=O)CCCCCN2C(=O)c3ccccc3C2=O)s1,0.4,0.9,10.7,0.3,63.4*,4.8
COC(=O)c1c(C)n(-c2ccc(C)cc2)c2ccc(O)cc12,0.7,0.5,53.0*,47.2*,25.1,-8.3
Cc1ccc(C)c(NC(=O)C2C(c3ccccc3)C2(Cl)Cl)c1 (configuration not stated),0.9,0.9,10.5,17.3,10.1,-8.8
CCCOc1ccccc1C(=O)N(Cc1cccs1)C1CCS(=O)(=O)C1 (configuration not stated),1,0.9,6.3,3.0,4.3,2.1
Cc1ccc(N2C(N)=NC(N)=NC23CCCC3)c(C)c1,1,1.2,-19.2,18.3,4.6,5.0
Cc1cc(O)ccc1Nc1nc(-c2sc(N)nc2C)cs1,1,1,3.7,-3.7,1.9,-4.0
Cc1cccc2cc(COC(=O)C(C)C)c(=O)[nH]c12,1.1,0.9,11.8,-0.9,-5.2,-8.2
CCSc1nnc(Cn2c(=O)sc3ccccc32)n1-c1ccc(OC)cc1,/,/,/,5.0,/,2.1
O=C1c2ccccc2C(=O)N1CCc1ccccn1,0.9,0.2,83.7*,-6.1,10.0,-0.6

# From PubChem
